Screening results deposited in PubChem BioAssay by The Scripps Research Institute Molecular Screening Center.
Shown are actives, neighbours in structure and some others; about 3.4% of the full set was active somewhere.
PP1 counter: counter-screen for PP5 inhibitors: inhibitors of human PP1-alpha | 320,000 tested, 0.9% active | inhibition, % at 6.7 µM | purified PP1alpha, OMFP fluorescence | P62136;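 active means inhibition above the mean inhibition of all tested compounds plus 3 SD, computed separately for each screening campaign, cut at about 15% in these data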
PAFAH2 inh: inhibitors of human PAFAH2; Q99487; recombinant PAFAH2, FP-rhodamine activity probe, fluorescence polarization; inhibition, % at 3.39 µM; 340,000 tested, 0.99% active;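 active means inhibition above the mean over all tested compounds plus 3 SD, cut at about 30% in these data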;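 further: inhibitors block probe labeling of enzyme so polarization drops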
pPAFAH inh: pPAFAH (human) enzyme inhibition; inhibition, % at 3.39 µM; recombinant pPAFAH, FP-rhodamine probe fluorescence polarization; 330,000 tested, 1.5% active;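 active means inhibition above the mean inhibition across the screen plus 3 SD, cut at about 25% in these data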;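 further: inhibitors block binding of the rhodamine activity-based probe so polarization drops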
Target sequence (Q13093 whole entry, looked up): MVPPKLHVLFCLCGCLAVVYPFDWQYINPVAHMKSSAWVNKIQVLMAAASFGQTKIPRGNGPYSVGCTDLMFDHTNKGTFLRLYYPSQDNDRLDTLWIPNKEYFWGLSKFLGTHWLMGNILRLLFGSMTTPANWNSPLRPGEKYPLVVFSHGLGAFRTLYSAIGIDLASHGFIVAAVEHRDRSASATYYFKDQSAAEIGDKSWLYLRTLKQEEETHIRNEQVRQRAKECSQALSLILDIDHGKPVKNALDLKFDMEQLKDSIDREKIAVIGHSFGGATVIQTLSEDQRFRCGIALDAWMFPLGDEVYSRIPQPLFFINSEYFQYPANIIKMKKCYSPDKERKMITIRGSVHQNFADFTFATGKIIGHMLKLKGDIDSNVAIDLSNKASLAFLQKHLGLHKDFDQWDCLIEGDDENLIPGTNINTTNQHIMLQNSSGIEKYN
PAFAH1B3 FP inh: blocks human PAF acetylhydrolase 1B catalytic subunit 3 | Q15102 | recombinant PAFAH1B3, FP-rhodamine probe, fluorescence polarization | inhibition, % at 3.39 µM | 340,000 tested, 0.28% active | AID 492972;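 active means inhibition above the screen-wide average of all tested compounds plus 3 SD, cut at about 25% in these data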
PP5 inh: inhibitors of human protein phosphatase 5 (PP5); P53041; purified PP5c, OMFP substrate fluorescence; inhibition, % at 6.7 µM; 320,000 tested, 0.18% active; AID 1987;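 active means inhibition above the campaign's mean inhibition across all tested compounds plus 3 SD, cut at about 9.5% in these data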
PAFAH1B2 inh: PAFAH1B2 (human) inhibition; P68402; recombinant PAFAH1B2, FP-rhodamine activity probe, fluorescence polarization; inhibition, % at 3.39 µM; 340,000 tested, 1.2% active;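 active means inhibition above the mean of all tested compounds plus 3 SD, cut at about 24% in these data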
Target sequence (P68402 whole entry, looked up): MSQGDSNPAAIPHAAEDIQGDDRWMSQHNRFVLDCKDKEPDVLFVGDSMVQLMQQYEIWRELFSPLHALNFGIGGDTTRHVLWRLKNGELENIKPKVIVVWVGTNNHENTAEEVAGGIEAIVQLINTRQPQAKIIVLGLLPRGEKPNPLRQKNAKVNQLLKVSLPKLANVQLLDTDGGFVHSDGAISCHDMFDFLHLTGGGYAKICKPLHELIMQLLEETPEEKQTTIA
PP1 confirm: confirmation of human PP1 phosphatase inhibitors | purified PP1alpha, OMFP substrate fluorescence | shares compounds with PP1 counter | inhibition, % at 6.7 µM | 1,900 tested, 52% active;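 active means mean PP1 inhibition above a set limit taken from the earlier primary screen, cut at about 15% in these data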
PP5 counter: counter-screen for PP1 inhibitors: human PP5 phosphatase inhibition | shares compounds with PP1 counter | purified PP5c, OMFP fluorescence | inhibition, % at 6.7 µM | 1,900 tested, 4% active | AID 2360;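 active means mean PP5 inhibition over triplicate wells above about 9.5% taken from the earlier PP1 screen, limit read from the data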
pPAFAH confirm: pPAFAH (human) inhibition, confirmed. shares compounds with pPAFAH inh. recombinant pPAFAH, FP-Rh probe fluorescence polarization. inhibition, % at 3.39 µM. 2,300 tested, 72% active;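 active means mean inhibition of the triplicate above the hit cutoff set for the earlier primary screen, cut at about 25% in these data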
A number is an active result; 0 = inactive; - = not tested or not shown.

SMILES	PP1 counter	PAFAH2 inh	pPAFAH inh	PAFAH1B3 FP inh	PP5 inh	PAFAH1B2 inh	PP1 confirm	PP5 counter	others
CCN1CCN(Cc2c(O)ccc3c2O/C(=C\c2ccccc2)C3=O)CC1	0	0	0	0	0	0	-	-
CCc1ncc(CN2CCCC(C(=O)Nc3ccc(-c4cscn4)cc3)C2)cn1 (stereo unspecified)	0	0	0	0	0	0	-	-
Nc1nccnc1C(=O)OCC(=O)NCCc1ccc(S(N)(=O)=O)cc1	0	0	0	0	0	0	-	-
C[C@@H]1COC(=O)[C@H](Cc2ccc(F)cc2)CC/C=C/C[C@@H](CC(=O)N[C@H](CO)Cc2ccccc2)C(=O)N1	-	0	0	0	-	0	-	-
COc1ccc(C(=O)NC(=S)NNC(=O)c2ccco2)cc1	0	0	0	0	0	0	-	-
NNC(=O)c1cc2ccccc2cc1O	0	0	43	0	0	0	-	-	pPAFAH confirm=0
Cc1noc(/C=C/c2ccco2)c1S(=O)(=O)N1CCC(C(=O)N2CCc3ccccc3C2)CC1	19	0	30	0	0	0	26	0
CCc1sc(C(=O)Nc2nc(-c3ccccn3)cs2)cc1C	-	0	0	0	-	0	-	-
CC(OC(=O)Cc1ccsc1)C(=O)Nc1ccc(C(N)=O)cc1 (stereo unspecified)	0	0	0	0	0	0	-	-
O=C(O)c1ccc(Cl)c(S(=O)(=O)N(Cc2ccccc2)c2ccccc2)c1	0	0	0	0	0	0	-	-
Cc1ccccc1CCN1CCCC(CN(C)C(=O)c2ccc3ncccc3c2)C1 (stereo unspecified)	0	0	0	0	0	0	-	-
Cc1c(CCOC(=O)CC23CC4CC(CC(C4)C2)C3)sc[n+]1CC(=O)c1ccccc1	25.7	0	0	0	0	0	0	0
O=C1/C(=C/c2ccccc2Cl)SC(=S)N1CCCC(=O)N(CCO)c1ccccc1	17.8	0	0	0	0	0	0	0
CN(NS(=O)(=O)c1ccc(F)cc1)c1ncc(C(F)(F)F)cc1Cl	0	-	0	-	0	-	-	-
N/C(=N\c1nc2c(c(=O)[nH]1)CCC2)Nc1cccc(Cl)c1	0	0	0	0	0	0	-	-
CCOc1ccc(Cl)cc1C1=CC(=O)C[C@H](c2ccc(OC)cc2)C1	0	0	0	0	0	0	-	-
Cc1cc(C)cc(C(=O)NCC(=O)OCc2c(C)noc2C)c1	0	0	37	0	0	0	-	-	pPAFAH confirm=0
Cc1sc2nc(CN3CCCC3)nc(N3CCN(S(=O)(=O)c4cccc(F)c4)CC3)c2c1C	19	0	0	0	0	0	0	0
c1cnc2nc3c4ccccc4c4ccccc4c3nc2c1	-	0	-	0	-	0	-	-
CCOc1cc(/C=N/NC(=O)Cn2nc([N+](=O)[O-])cc2C)ccc1OCc1ccc(F)cc1	18	0	0	0	0	0	17	0
Cc1cc(NS(=O)(=O)c2ccc(Nc3nc(-c4sc(N)nc4C)cs3)cc2)no1	0	79	46	55	0	36	-	-	pPAFAH confirm=42
CC(C(=O)Nc1nc(-c2ccc(F)cc2)cs1)N1C(=O)C2CC=CCC2C1=O (stereo unspecified)	0	0	0	0	0	0	-	-
O=C1CN(C(=O)NCC(=O)N[C@@H](C(=O)O)c2ccccc2)c2ccccc2N1	18	0	0	0	0	0	0	0
Cc1cc(C(=O)COC(=O)c2ccc[nH]c2=O)c(C)n1-c1ccc(Br)cc1	18	0	0	0	0	0	0	0
C[C@H](CO)N1C[C@H](C)[C@@H](CN(C)S(C)(=O)=O)Oc2ccc(NC(=O)Nc3ccc(C(F)(F)F)cc3)cc2C1=O	-	0	44	0	-	0	-	-	pPAFAH confirm=45
SMILES	PP1 counter	PAFAH2 inh	pPAFAH inh	PAFAH1B3 FP inh	PP5 inh	PAFAH1B2 inh	PP1 confirm	PP5 counter	others
CSc1nnc(-c2cc3c(s2)-c2ccccc2CC3)o1	0	0	0	0	0	0	-	-
Cc1ccc(NC(=O)C2CCCN(S(=O)(=O)c3cccnc3)C2)c(C)c1 (stereo unspecified)	0	0	0	0	0	0	-	-
CC(=O)Nc1ccc(NC(=S)NC(=O)/C=C/c2ccc(Cl)cc2)cc1	0	0	0	0	0	0	-	-
O=C(O)c1ccccc1N/N=C/c1cc(Br)cc(Br)c1O	23	35	41	0	0	0	0	0	pPAFAH confirm=62
CC(C)(C)NC(=O)CSc1nnc(C2CC2)n1-c1ccccc1	0	0	0	0	0	0	-	-
O=c1c2c(-c3ccco3)csc2nc(SCc2cn3cccnc3n2)n1-c1ccccc1	28.9	0	0	0	0	0	20.9	0
Cn1cccc1C(=O)Nc1nc(-c2ccccn2)cs1	32	0	0	0	0	0	41	0
CCc1ccc(Nc2n[n+](-c3ccccc3)c(-c3c(Cl)cccc3Cl)s2)cc1	31	0	56	0	0	0	0	0	pPAFAH confirm=34
C#CCOCCOCCOCCNc1nc(N2CCN(C(=O)CCCCCCCCCCNC(=O)Cn3cc(CCCCCN)nn3)CC2)nc(N2CCN(C(=O)CCCCCCCCCCNC(=O)[C@H]([C@@H](C)CC)n3cc(CCCCCN)nn3)CC2)n1	46	0	0	0	0	0	35	0
COc1ccc(C(=O)N/N=C/c2cccc3cccnc23)cc1	0	0	0	0	0	0	-	-
CC(/C=C1\SC(=S)N(c2ccc(C(=O)O)cc2)C1=O)=C\c1ccccc1	44	0	35	0	0	0	31	0	pPAFAH confirm=28
Cc1ccc(NC(=O)C2CCCCC2C(=O)O)cc1Cl (stereo unspecified)	0	0	0	0	0	0	-	-
O=C(Cn1c(C(F)(F)F)nc2ccccc21)N=Nc1c(O)[nH]c2ccc(Br)cc12	0	0	0	0	0	0	-	-
CN(C)C1=NCCN1CCC1CCCC1	0	0	0	0	0	0	-	-
COc1ccc(/C=C/C(=O)OCC(=O)Nc2cc(C(N)=O)cc(C(N)=O)c2)cc1	0	0	0	0	0	0	-	-
Cc1ccc(Cl)cc1NC(=O)c1cc2ccccc2cc1O	0	0	35	0	0	0	-	-	pPAFAH confirm=0
COCCn1c(N)c(N(Cc2ccccc2)C(=O)c2ccc(-c3ccc(Cl)cc3)o2)c(=O)[nH]c1=O	0	0	0	0	0	0	-	-
CC(=O)O[C@H]1[C@H](O)[C@H](Oc2c(O)c(C)c3c4c2[C@@H](C)CC[C@@H]4[C@@H](C)C[C@H]3C=C(C)C)O[C@@H](C)[C@H]1O	-	0	0	0	-	0	-	-
O=C(Nc1cccc(S(=O)(=O)NC2=NCCC2)c1)c1cc(-c2ccco2)nc2ccccc12	26	0	43	0	0	0	0	0	pPAFAH confirm=0
COc1ccc(N2C3=C(CC4=C2CCCC4=O)C(=O)CCC3)cc1	34	0	44	0	0	0	0	0	pPAFAH confirm=0
O=C1Nc2cc(C(=O)N3CCN(c4ccccc4F)CC3)ccc2NC1CSCc1ccccc1F (stereo unspecified)	19	-	0	-	0	-	33	0
